Screening data (PubChem BioAssay)
M1 antag: human M1 muscarinic receptor antagonists, primary screen, CHO-K1 cells, Fluo-8 calcium fluorescence, 1536-well. Muscarinic acetylcholine receptor M1 (Homo sapiens), P11229. CHO-K1 hM1, ACh EC80 antagonist. inhibition, % at 3 µM. hit rate 1.3% among 360,000;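 active = percent inhibition above its own plate's cutoff, namely the mean of that plate's compound wells plus 3 SD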;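 also: peak over basal fluorescence ratio during 140 s after agonist addition; 0% = ACh EC80 plus DMSO and 100% = DMSO alone without agonist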
Target sequence (P11229 whole entry, looked up): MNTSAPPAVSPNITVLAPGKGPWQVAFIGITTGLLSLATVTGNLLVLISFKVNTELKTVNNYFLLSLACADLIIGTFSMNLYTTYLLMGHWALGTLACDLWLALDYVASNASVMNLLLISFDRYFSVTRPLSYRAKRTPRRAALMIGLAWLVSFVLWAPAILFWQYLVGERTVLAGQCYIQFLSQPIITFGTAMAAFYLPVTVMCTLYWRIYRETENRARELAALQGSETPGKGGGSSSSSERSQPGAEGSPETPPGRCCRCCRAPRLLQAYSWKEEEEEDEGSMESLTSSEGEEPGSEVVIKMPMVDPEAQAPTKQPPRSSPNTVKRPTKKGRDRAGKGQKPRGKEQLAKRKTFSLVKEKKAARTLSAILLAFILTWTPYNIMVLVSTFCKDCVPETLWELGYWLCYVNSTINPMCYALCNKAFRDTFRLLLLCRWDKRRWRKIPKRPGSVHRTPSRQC
CHRM1 PAM: human M1 muscarinic receptor positive allosteric modulators, primary screen, CHO-K1 cells, Fluo-8 calcium fluorescence, 1536-well; CHO-K1 hM1, ACh EC20; 0% = ACh EC20, 100% = maximal ACh; activation, % at 3 µM; hit rate 0.088% among 360,000; AID 588819, 2011; in the data active = activation above about 19%, passing the limit was not always enough
M1 ag: human M1 muscarinic receptor agonists, primary screen, Fluo-8 calcium fluorescence, CHO-K1 cells, HTS | Muscarinic acetylcholine receptor M1 (Homo sapiens), P11229 | hit rate 0.33% among 360,000 | CHO-K1 hM1, agonist mode; 0% DMSO, 100% acetylcholine EC100 | AID 588814, 2011 | activation, % at 3 µM;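 active = activation above the run's mean compound activation plus 3 SD, cut at about 16% in these data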;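 also: peak over basal fluorescence ratio within a 140 s kinetic read after compound addition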
M1 ag parental: counter-screen for M1 agonists: effect in parental CHO-K1 cells; Fluo-8 calcium fluorescence; scaled to maximal ATP response, vehicle zero; activation, % at 3 µM; hit rate 0.48% among 360,000; in the data active = activation above about 15%;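 also: untransfected CHO-K1 host cells lacking M1 receptor as counterscreen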
CHO-K1 Ca antag: nonselective inhibitor or artifact in parental CHO-K1 cells. inhibition, % at 3 µM. hit rate 0.6% among 360,000. ATP-induced calcium, Fluo-8 fluorescence;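 active = inhibition above a per-plate cutoff, the plate's mean sample inhibition plus 3 SD, cut at about 24% in these data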;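 also: 0% = DMSO plus EC80 ATP and 100% = DMSO alone without ATP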
CHO-K1 Ca PAM: nonselective calcium activators in parental CHO-K1 cells, primary screen, counter-screen for M1 PAM project, cell-based, Fluo-8 calcium fluorescence, full deck, 1536-well; ATP EC20; 0% at ATP EC20, 100% at ATP max; activation, % at 3 µM; hit rate 0.02% among 360,000;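 active = activation above the run cutoff, the mean activation of all test compounds plus 3 SD, cut at about 40% in these data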;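 also: peak over basal fluorescence ratio in a 140 s read after ATP addition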
Starred values were filed as active, the others as inactive. This is a sample that favours compounds with a hit; in the whole collection about 2.3% have one here.

SMILES	M1 antag	CHRM1 PAM	M1 ag	M1 ag parental	CHO-K1 Ca antag	CHO-K1 Ca PAM
O=C(CCS(=O)(=O)c1ccc(Br)cc1)Nc1ccccn1	19	-11	0	1	24*	-16
COc1ccc(-n2ccnc2SCC(=O)NC2CCCC2)c(OC)c1	-3	9	-7	0	-7	3
COc1cccc(N2CCN(CC(=O)Nc3ccccc3C(=O)NCc3ccccc3)CC2)c1	34*	-11	-1	7	4	6
OCCNCc1ccc(-c2ccccc2)cc1	-5	3	-8	0	5	2
O=C(Nc1nnc(C(F)(F)F)s1)c1ccc(Br)s1	28*	-3	3	13	3	-13
CCCCN1Cc2c(nc3cc(-c4ccco4)[nH]n3c2=O)C1=O	-12	7	-2	0	-5	5
CC(C)CC1c2[nH]c3ccccc3c2CCN1CCCn1cccn1 (centres undefined)	1	1	-13	0	-4	-2
CC(CC(=O)Nc1ccc(Cl)c(S(=O)(=O)N2CCOCC2)c1)c1ccccc1 (centres undefined)	21	-14	3	15*	5	-15
CCC(O)c1cc2c(cc1NC(=O)c1ccc(C)cc1)OCCO2 (centres undefined)	26*	-14	-3	0	17	-7
O=C(c1cccc(C(F)(F)F)c1)C1CCCN(Cc2cccc(OCCO)c2)C1 (centres undefined)	39*	-31	-11	4	9	-2
CCCCCCCOC(=O)C[N+](C)(C)CCOC1CC2CCC1(C)C2(C)C (centres undefined)	11	5	-4	27*	5	32
C(#Cc1ccccc1)C[N+]1(CC#Cc2ccccc2)CCCC1	39*	-23	-10	0	-8	11
COC(=O)C(C)(C)c1cccnc1C#N	-5	7	-1	1	-3	8
Cc1ccccc1NS(=O)(=O)c1ccc2c3c(cccc13)C(=O)N2C	3	3	2	5	-18	8
COC(=O)c1ccc(CNC(=O)CC[C@H]2O[C@@H](n3cc(C)c(=O)[nH]c3=O)C[C@@H]2O)cc1	-20	2	1	1	-10	8
C=CCN1C(=O)/C(=C/c2ccc(OC(C)=O)c(OCC)c2[N+](=O)[O-])SC1=S	17	-2	7	12	25*	7
Cc1cccc(CS(=O)(=O)Cc2ccc(C(=O)NCc3ccccc3)o2)c1	-13	6	0	6	-13	11
CN(CCO)S(=O)(=O)c1ccc2c(c1)C(=NN)c1cc(S(=O)(=O)N(C)CCO)ccc1-2	-4	2	-4	0	-11	4
CCOC(=O)C(=O)Nc1ccc(OCc2ccccc2)cc1	4	-2	-3	6	2	-1
O=C(Nc1nnc(-c2cccs2)o1)c1cccc(C(F)(F)F)c1	-4	-8	41*	32*	5	17
FC(F)Oc1ccc(NC(=S)NCc2ccccc2)cc1	12	-11	-5	3	28*	-14
CC(C)C(C)NC(=O)COC(=O)c1cccc(C(=O)OCC(=O)NC(C)C(C)C)n1 (centres undefined)	-10	12	-1	1	-16	19
COc1ccc(-n2sc3c(c2=S)-c2cc(OC)ccc2NC3(C)C)cc1	9	-14	-5	0	-14	6
Cc1ccc(N(CC(=O)NC2CCCC2)C(=O)CNC(=O)c2cccs2)cc1F	-9	14	-1	0	-6	7
N#Cc1ccccc1S(=O)(=O)N1CCN(C(=O)[C@@H]2CCCN2C(=O)c2cccs2)CC1	33*	-10	-4	0	8	-10
Cn1cc(S(=O)(=O)N2CCc3ccccc32)cc1C(=O)NC(C)(C)C	32*	-15	4	6	26*	-13
O=C(NN=Cc1ccc(F)cc1)c1cccc(S(=O)(=O)N2CCCC2)c1	36*	-16	-5	1	-1	-5
CCOC(=O)c1ccccc1NC(=O)Cc1ccc(OC)c(S(=O)(=O)N2CCOCC2)c1	-2	8	1	0	5	-13
